The values below come from PubChem BioAssay.

Assay [1] can be described thus: yeast TOR pathway RPL19A-GFP modulators, primary screen, cell-based, S. cerevisiae, multiplex flow cytometry (AID 1862; in the data active means percent of DMSO control GFP below about 86%;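 further: lower values mimic rapamycin by blocking the RPL19A rise seen in DMSO cells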). Conditions: S. cerevisiae RPL19A-GFP strain, flow cytometry fluorescence, 3 h; at 10 µM; stronger effect = lower value. On the technique in general: A flow cytometer gives signals particle by particle.
Assay [2] is described as follows: modulators of MEP2-GFP levels in yeast, primary screen, S. cerevisiae, multiplex flow cytometry (AID 1867;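 active means GFP response, as percent of the DMSO control, above the screen-wide mean plus 3 SD, about 139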;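 further: median GFP channel fluorescence of barcode-gated MEP2-GFP cells measured by flow cytometry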). Conditions: S. cerevisiae MEP2-GFP strain, 3 h, at 10 µM, stronger effect = higher value, 100% means same as DMSO wells.
Assay [3] can be described thus: modulators of CIT2-GFP expression in yeast, primary screen, S. cerevisiae, GFP fusion, multiplex flow cytometry (AID 1870;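 active means percent response above a set limit, the screen-wide mean plus 3 SD, cut at about 130% in these data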;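 further: barcoded CIT2-GFP strain pooled with four other GFP strains with rapamycin as positive control; median GFP fluorescence per well over plate mean of DMSO wells so 100% = DMSO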). Conditions: 3 h, at 10 µM, stronger effect = higher value.
Assay [4] can be described thus: modulators of LAP4-GFP expression in yeast, primary screen, S. cerevisiae, multiplex flow cytometry (AID 1873). Conditions: 3 h, at 10 µM, stronger effect = higher value.
A short description of assay [5]: modulators of AGP1-GFP expression in yeast TOR pathway, primary screen, cell-based, multiplex flow cytometry, S. cerevisiae (AID 1887;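 active means GFP signal above the screen-wide mean plus 3 SD, that is over about 124.5% of the solvent control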;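 further: AGP1-GFP fusion strain of S. cerevisiae within a five-strain barcoded multiplex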). Conditions: 3 h, at 10 µM, stronger effect = higher value.
The nature of assay [6]: inhibitors of CD8+ T cell-vesicle binding, pilot screen, LFA-1/ICAM-1 modulator project, MLPCN validation set, flow cytometry (AID 2523;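 active means response below a set limit, under 55% cells CD8-positive and vesicle-bound, and CD8 cells' 90th-percentile brightness under 279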;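 on vesicle binding response: mean PE anti-B7-1 fluorescence of CD8+ cells relative to row control; 100% = QL9-loaded vesicles with DMSO vehicle in the same plate row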). Conditions: 2C mouse CD8+ T cells, at 7 µM, stronger effect = lower value; double positive events: measured here: CD8+/vesicle+ event percentage.
For assay [7], the target named is Integrin beta-1 (Homo sapiens) + Integrin alpha-4 (Homo sapiens) (UniProt P13612+P05556). Briefly: inhibition of HUTS-21 binding to VLA-4, pilot screen, VLA-4 allosteric modulator project, U937 cells, HUTS-21 mAb, flow cytometry, validation set (AID 2674;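 active means inhibition above 50%, about 3 SD of the validation set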;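 further: antibody binding induced by the VLA-4 ligand LDV present at three times its Kd; 0% = LDV ligand with antibody and no compound and 100% = antibody without LDV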). Conditions: HUTS-21 LIBS mAb binding, at 6.7 µM, stronger effect = higher value, binding induced by LDV ligand.
Assay [8] can be described thus: superoxide lowering in aged yeast cells, pilot screen, validation compound set (AID 2706;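 active means superoxide response below 65% of plate, a cut near 3 SD across the whole screen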;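 further: yeast exposed to compound for one week at 30 degrees C before staining; 100% = mean of all compound wells on the same plate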). Conditions: S. cerevisiae aging, superoxide DHE fluorescence; at 10 µM, stronger effect = lower value.
Assay [9] deals with Beta-adrenergic receptor kinase 1 (Homo sapiens) (UniProt P25098). Briefly: GRK2 binders displacing RNA aptamer, biochemical, validation, human GRK2, bead flow cytometry (AID 488806;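 active means aptamer binding inhibition above 30%, about 3 SD of noise from non-fluorescent compounds; inactive means inhibition at or below 30%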). Conditions: bead-bound GRK2, FAM-aptamer displacement, at 10 µM, stronger effect = higher value.
The target in assay [10] is AP-2 complex subunit beta (Homo sapiens) (UniProt P63010). The assay can be described thus: inhibitors of arrestin peptide binding to AP2, pilot screen, biochemical, validation set, GST-AP2 beads, flow cytometry (AID 504541;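 active means inhibition above 54%, about 3 SD of non-fluorescent compounds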;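 further: AP2 carries R879A mutation and is captured from E. coli lysate; bead-bound FITC arrestin peptide fluorescence measuring arrestin peptide binding to AP2; 0% = DMSO wells and 100% = excess unlabeled arrestin peptide control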). Conditions: FITC arrestin peptide, at 10 µM, stronger effect = higher value, AP2 beta2 appendage fragment, R879A mutant.
Assay [11] is described as follows: yeast V-ATPase proton transport modulators, S. cerevisiae, pHLuorin, HTS validation (AID 504600; in the data active means response above about 15%;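 further: plate controls were DMSO for no effect and reference compound for full effect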). Conditions: S. cerevisiae pHLuorin cytosolic pH, at 10 µM, stronger effect = higher value.
Assay [12] deals with anti-desmoglein-3 scFv antibody binding to human DSG3. The assay can be described thus: inhibitors of anti-DSG3 scFv binding to DSG3, pilot screen, biochemical, validation compound set, bead-based, flow cytometry (AID 588368;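 active means binding below the plate cutoff, the plate median minus 3 SD, with a reading above zero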;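 further: signal is the median channel fluorescence of bead-bound GFP antibody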). Conditions: Protein G beads, DSG3-Fc, scFv-GFP binding, at 10 µM, stronger effect = lower value.
Assay [13] can be described thus: inhibitors of fungal efflux pumps CDR1, CDR2, MDR1, pilot screen, validation compound set, multiplex, phenotypic (AID 588506;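 active means efflux inhibition above 0.42, the validation set average plus 4 SD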;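 further: Nile Red retained in cells so higher fluorescence means more efflux inhibition; 0 = negative control wells and 1 = enniatin B 25 µM full block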). Conditions: S. cerevisiae pump-expressing triplex, Nile Red efflux flow cytometry; at 10 µM; stronger effect = higher value; the pumps come from Candida albicans.
Assay [14] addresses ATP-binding cassette sub-family B member 6 (Homo sapiens) (UniProt Q9NP58). The assay can be described thus: ABCB6 transporter inhibitors, pilot screen, K562-ABCB6 cells, flow cytometry, validation set (AID 588550;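 active means inhibition above the screen-wide mean plus 3 SD, about 51%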;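 further: 0% = DMSO wells and 100% = benzethonium chloride 70 µM positive control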). Conditions: K562-ABCB6 porphyrin accumulation, 1 h, at 10 µM, stronger effect = higher value.
Assay [15] is described as follows: promoters of myeloid differentiation in arrested cells, primary screen, cell-based, GFP/MAC1 double positive, flow cytometry, validation set (AID 588685;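 active means differentiation response of at least 50%, scaled between solvent and reference control, from cells with both markers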;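 further: compound exposure lasts four days before antibody staining and flow analysis; 0% = DMSO wells and 100% = 5 µM fulvestrant positive control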). Conditions: ER-HoxA9 marrow cells, stronger effect = higher value, normalized: vehicle 0, fulvestrant 100.

Results filed as inconclusive are left out. Activity calls are given as the source filed them.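 How the source made its calls, unless noted: active means GFP signal, as percent of the solvent control, above the screen mean plus 3 SD, about 149; inconclusive means no reading because the compound's own fluorescence upset strain identification; inactive means the rest.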

What is called inhibition is the drop in the measured response relative to a control, in per cent.

Chain of Integrin beta-1 (Homo sapiens) + Integrin alpha-4 (Homo sapiens) (P05556 whole entry, looked up): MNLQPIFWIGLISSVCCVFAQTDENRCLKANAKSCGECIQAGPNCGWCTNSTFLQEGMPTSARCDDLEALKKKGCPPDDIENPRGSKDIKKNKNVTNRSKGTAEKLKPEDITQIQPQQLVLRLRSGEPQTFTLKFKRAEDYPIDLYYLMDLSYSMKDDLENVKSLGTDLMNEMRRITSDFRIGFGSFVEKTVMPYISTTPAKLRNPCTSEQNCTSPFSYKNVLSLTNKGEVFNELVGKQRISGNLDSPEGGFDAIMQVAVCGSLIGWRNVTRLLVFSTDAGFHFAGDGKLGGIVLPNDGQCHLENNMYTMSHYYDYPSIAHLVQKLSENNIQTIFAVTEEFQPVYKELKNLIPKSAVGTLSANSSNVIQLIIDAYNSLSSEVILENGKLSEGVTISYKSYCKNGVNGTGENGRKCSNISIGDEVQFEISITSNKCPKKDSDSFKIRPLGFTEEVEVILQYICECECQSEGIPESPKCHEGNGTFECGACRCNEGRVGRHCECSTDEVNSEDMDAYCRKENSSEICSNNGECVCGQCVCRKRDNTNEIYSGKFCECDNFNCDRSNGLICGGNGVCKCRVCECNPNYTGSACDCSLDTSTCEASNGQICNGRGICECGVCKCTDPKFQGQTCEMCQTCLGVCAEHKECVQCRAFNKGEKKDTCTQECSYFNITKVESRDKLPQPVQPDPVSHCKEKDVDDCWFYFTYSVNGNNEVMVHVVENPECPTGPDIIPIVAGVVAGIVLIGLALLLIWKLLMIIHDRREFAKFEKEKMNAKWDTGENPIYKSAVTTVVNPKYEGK
Chain of Integrin beta-1 (Homo sapiens) + Integrin alpha-4 (Homo sapiens) (P13612 whole entry, looked up): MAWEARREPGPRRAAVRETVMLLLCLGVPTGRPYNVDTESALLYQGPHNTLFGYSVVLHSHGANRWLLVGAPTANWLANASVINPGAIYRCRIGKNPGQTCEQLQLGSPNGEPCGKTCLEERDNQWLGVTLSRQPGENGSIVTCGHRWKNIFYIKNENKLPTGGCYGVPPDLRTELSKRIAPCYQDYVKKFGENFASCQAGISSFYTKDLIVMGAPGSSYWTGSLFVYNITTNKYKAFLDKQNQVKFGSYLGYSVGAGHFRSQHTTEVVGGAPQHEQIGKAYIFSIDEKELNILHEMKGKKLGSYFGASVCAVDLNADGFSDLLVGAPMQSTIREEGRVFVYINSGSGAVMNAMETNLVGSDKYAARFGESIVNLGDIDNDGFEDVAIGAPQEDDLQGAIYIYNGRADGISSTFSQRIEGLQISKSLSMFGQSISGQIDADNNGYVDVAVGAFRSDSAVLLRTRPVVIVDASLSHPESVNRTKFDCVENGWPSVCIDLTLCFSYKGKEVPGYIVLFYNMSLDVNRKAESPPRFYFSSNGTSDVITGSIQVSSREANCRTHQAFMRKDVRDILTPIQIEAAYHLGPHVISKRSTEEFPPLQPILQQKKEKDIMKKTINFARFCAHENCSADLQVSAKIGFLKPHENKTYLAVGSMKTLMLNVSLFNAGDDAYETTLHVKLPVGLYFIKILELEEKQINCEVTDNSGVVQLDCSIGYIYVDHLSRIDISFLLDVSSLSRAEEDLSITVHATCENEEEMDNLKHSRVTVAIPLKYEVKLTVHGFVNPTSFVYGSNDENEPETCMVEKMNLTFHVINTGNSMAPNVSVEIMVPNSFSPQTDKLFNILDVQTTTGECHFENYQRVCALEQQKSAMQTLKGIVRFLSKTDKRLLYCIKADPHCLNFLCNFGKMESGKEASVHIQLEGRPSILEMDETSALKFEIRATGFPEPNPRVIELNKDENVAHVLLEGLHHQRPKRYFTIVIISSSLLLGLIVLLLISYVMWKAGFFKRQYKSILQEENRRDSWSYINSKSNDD
Chain of AP-2 complex subunit beta (Homo sapiens) (P63010 whole entry, looked up, the tested form may be a part, one chain of several): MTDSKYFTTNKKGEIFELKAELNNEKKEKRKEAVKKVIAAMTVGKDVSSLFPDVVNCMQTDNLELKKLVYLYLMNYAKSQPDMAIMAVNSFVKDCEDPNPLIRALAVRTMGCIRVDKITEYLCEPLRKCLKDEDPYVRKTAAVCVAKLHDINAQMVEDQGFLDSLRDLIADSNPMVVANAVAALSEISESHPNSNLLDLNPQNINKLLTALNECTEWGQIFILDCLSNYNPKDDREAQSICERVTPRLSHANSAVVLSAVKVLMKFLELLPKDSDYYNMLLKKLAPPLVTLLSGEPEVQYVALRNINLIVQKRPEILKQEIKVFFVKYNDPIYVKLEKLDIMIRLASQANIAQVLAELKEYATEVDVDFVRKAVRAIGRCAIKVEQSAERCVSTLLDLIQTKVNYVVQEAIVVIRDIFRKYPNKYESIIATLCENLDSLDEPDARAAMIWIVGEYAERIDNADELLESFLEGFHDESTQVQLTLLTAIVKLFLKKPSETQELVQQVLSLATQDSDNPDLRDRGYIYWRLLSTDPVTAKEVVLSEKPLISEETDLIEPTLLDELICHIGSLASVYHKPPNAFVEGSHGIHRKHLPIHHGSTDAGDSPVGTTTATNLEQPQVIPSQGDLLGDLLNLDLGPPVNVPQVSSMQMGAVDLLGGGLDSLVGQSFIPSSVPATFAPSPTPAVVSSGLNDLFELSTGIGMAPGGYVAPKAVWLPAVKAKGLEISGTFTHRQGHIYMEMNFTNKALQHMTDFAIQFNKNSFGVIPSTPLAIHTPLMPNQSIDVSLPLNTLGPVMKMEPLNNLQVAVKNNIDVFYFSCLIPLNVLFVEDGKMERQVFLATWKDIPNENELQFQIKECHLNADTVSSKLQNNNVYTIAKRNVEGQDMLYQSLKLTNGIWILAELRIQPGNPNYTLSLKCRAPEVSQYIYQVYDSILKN
Chain of Beta-adrenergic receptor kinase 1 (Homo sapiens) (P25098 whole entry, looked up): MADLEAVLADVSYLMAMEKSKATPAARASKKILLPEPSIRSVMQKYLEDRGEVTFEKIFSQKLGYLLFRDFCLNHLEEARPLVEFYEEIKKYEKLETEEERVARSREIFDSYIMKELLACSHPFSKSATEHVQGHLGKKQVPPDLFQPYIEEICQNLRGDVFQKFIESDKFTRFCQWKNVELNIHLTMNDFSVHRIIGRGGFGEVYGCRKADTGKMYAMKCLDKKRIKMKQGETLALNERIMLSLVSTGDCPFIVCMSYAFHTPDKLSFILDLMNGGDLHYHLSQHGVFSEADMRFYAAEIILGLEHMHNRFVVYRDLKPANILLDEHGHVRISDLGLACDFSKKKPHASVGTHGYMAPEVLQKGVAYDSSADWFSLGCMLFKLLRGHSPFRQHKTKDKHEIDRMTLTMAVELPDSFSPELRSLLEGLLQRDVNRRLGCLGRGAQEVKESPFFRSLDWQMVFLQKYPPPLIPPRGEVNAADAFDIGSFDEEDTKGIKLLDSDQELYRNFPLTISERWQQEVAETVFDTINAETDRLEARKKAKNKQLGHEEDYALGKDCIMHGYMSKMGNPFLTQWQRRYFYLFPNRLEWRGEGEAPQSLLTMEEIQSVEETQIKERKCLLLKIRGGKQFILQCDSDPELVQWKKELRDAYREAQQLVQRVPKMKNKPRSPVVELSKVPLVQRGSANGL
Chain of ATP-binding cassette sub-family B member 6 (Homo sapiens) (Q9NP58 whole entry, looked up): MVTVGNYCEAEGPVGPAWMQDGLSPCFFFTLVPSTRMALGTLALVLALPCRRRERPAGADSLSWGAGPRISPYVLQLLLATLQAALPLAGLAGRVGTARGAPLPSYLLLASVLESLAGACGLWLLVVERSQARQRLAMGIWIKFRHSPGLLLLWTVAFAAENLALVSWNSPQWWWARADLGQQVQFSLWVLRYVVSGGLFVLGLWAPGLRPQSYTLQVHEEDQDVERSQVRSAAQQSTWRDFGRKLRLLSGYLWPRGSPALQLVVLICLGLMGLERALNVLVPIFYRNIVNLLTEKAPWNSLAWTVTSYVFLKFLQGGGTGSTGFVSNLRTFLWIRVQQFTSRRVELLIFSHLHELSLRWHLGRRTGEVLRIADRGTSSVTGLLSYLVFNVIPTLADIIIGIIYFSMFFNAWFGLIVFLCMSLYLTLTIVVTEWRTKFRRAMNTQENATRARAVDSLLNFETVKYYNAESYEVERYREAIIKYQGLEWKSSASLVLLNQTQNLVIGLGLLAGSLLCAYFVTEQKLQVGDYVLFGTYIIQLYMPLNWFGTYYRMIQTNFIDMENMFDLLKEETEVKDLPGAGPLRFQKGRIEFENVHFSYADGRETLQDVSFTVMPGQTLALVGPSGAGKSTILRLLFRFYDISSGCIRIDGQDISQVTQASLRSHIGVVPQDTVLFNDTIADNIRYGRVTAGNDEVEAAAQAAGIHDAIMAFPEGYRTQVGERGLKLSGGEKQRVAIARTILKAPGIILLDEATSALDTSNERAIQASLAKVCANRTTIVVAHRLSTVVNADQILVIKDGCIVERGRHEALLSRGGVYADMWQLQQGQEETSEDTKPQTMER

For `CC(=O)OCC(=O)[C@@]12OC3(CCCC3)O[C@@H]1C[C@H]1[C@@H]3CCC4=CC(=O)C=C[C@]4(C)[C@@]3(F)[C@@H](O)C[C@@]12C`, in assay [1], the percent of DMSO control GFP was 98.5% (inactive). In addition, the results for the GFP response vs DMSO in assay [2] and in assay [4] were 96.9% (inactive) and 106% (inactive), respectively. Also, the percent response of DMSO control in [3] was 99.8% (inactive). Also, the GFP response, % of DMSO in assay [5] was 101% (inactive). The molecule further gave a double positive events in assay [6] of 61.4%. The vesicle binding response in assay [6] is 173% (inactive). The inhibition in assay [7] is -12.4% (inactive); in [10], 26.6% (inactive); in assay [14], 6% (inactive). Also, the superoxide response (% of plate) in assay [8] is 97% (inactive). In addition, in [9], the aptamer binding inhibition was 2% (inactive). The response in assay [11] was -4.26% (inactive). In assay [12], the binding (% of control) is 96.4% (inactive). Further, the efflux inhibition (fraction of control) in assay [13] was 0.9 (active). Besides, the differentiation response in assay [15] was -3.43% (inactive).
Consider `CC(C)Cc1ccc(C(C)C(=O)Nc2ccc(O)cc2)cc1` (stereo not given), for which, in assay [1], the percent of DMSO control GFP was 103% (inactive). For the same molecule, the GFP response vs DMSO in assay [2] is 105% (inactive); in [4] it was 106% (inactive). Further, the percent response of DMSO control in [3] is 107% (inactive). Moreover, the GFP response, % of DMSO in [5] was 99.7% (inactive). Further, the double positive events in assay [6] was 58.6%. The vesicle binding response in [6] is 178% (inactive). Also, the inhibition in [7] is 13.8% (inactive); in assay [10] it was 33.6% (inactive); in [14], 1% (inactive). Also, in [8], the superoxide response (% of plate) was 110% (inactive). Also, the aptamer binding inhibition in assay [9] was 2% (inactive). Moreover, the response in assay [11] was -13.1% (inactive). In assay [12], the binding (% of control) was 105% (inactive). Moreover, the efflux inhibition (fraction of control) in assay [13] was 0.14 (inactive). For the same molecule, the differentiation response in [15] was 0% (inactive).
As for `COc1ccc(C2(CCN=Cc3ccc(N(C)C)cc3)CCOC(C)(C)C2)cc1` (stereo not given), in assay [1], the percent of DMSO control GFP is 104% (inactive). Further, the GFP response vs DMSO is 102% (inactive) in [2] and 95.4% (inactive) in assay [4]. The percent response of DMSO control in assay [3] was 99.8% (inactive). In addition, the GFP response, % of DMSO in [5] is 95.2% (inactive). In addition, in [6], the double positive events worked out at 58.8%. The vesicle binding response in assay [6] is 222% (inactive). Besides, the inhibition in assay [7] is -3.97% (inactive); in assay [10] it was -3.62% (inactive); in assay [14], 12% (inactive). The superoxide response (% of plate) in assay [8] was 98.3% (inactive). The aptamer binding inhibition in assay [9] is 0% (inactive). The response in [11] is -4.5% (inactive). The binding (% of control) in assay [12] is 128% (inactive). In addition, the efflux inhibition (fraction of control) in [13] was -0.24 (inactive). Also, the differentiation response in assay [15] was 7.87% (inactive).
`CCOC(=O)c1ccccc1NC(=O)c1ccc(F)cc1`: the percent of DMSO control GFP in assay [1] is 101% (inactive). For the same molecule, the GFP response vs DMSO is 108% (inactive) in assay [2] and 92.3% (inactive) in assay [4]. Also, the percent response of DMSO control in assay [3] was 103% (inactive). The GFP response, % of DMSO in assay [5] is 91.8% (inactive). The double positive events in assay [6] was 60.4%. Also, the vesicle binding response in assay [6] was 102% (inactive). For the same molecule, the inhibition was 10.9% (inactive) in [7], 6.01% (inactive) in [10] and 13% (inactive) in assay [14]. The superoxide response (% of plate) in assay [8] is 100% (inactive). In addition, the aptamer binding inhibition in assay [9] is 3% (inactive). Moreover, the response in assay [11] was -5.23% (inactive). In assay [12], the binding (% of control) is 98.8% (inactive). The efflux inhibition (fraction of control) in assay [13] is 0.37 (inactive). Moreover, the differentiation response in assay [15] is -13.1% (inactive).
For `O=c1nc2cccc3c2=c(/c1=C(\O)c1ccccc1)c1ccccc1c3=O`, in [1], the percent of DMSO control GFP was 102% (inactive). For the same molecule, the GFP response vs DMSO in assay [2] was 102% (inactive); in assay [4], 96.4% (inactive). In assay [3], the percent response of DMSO control was 105% (inactive). For the same molecule, the GFP response, % of DMSO in assay [5] is 99.3% (inactive). Also, the double positive events in assay [6] worked out at 47.4%. Besides, in assay [6], the vesicle binding response was 175% (inactive). Also, the inhibition is -23.6% (inactive) in assay [7], 17.9% (inactive) in assay [10] and 9% (inactive) in [14]. For the same molecule, the superoxide response (% of plate) in [8] is 99.9% (inactive). The aptamer binding inhibition in assay [9] is 8% (inactive). Also, in assay [11], the response is 1.67% (inactive). Further, the binding (% of control) in assay [12] was 91% (inactive). In addition, the efflux inhibition (fraction of control) in [13] is -0.16 (inactive). In [15], the differentiation response is -6.66% (inactive).
